The record followed here is PubChem BioAssay AID1117361 (Southern Research Institute, 2015).

As a reminder, the inhibition is the share of the control response that was lost under treatment.

Screen size: about 3,600 compounds; about 900 (25%) were called active. Only a sample is shown. Potency and affinity values are given separately. Values without a mark were called inactive. The rule behind the calls is not given here.

The target of this experiment is Protein Tat (Human immunodeficiency virus type 1 group M subtype B (isolate HXB2)) (UniProt P04608). The experiment in a line: inhibitors of Tat binding to TAR RNA, dose response, counter-screen for Vif-APOBEC3G degradation inhibitor project, biochemical, fluorescence polarization, FAM-labeled TAR RNA (AID 1117361). Conditions: outcome: dose series up to 100 µM unless noted; series mostly up to 100 µM; inhibition: at the top concentration.
Regarding `CCc1ccc(CCC(=O)Nc2ccc(S(N)(=O)=O)cc2)o1`, the “inhibition” value is 17.6%.
Turning to `Cc1onc(-c2ccccc2)c1CNC(=O)C1COc2ccccc2O1` (stereo unspecified), the molecule was called inactive.
Consider `CCc1cccc(NC(=O)Cn2ncn3c(cc4ccccc43)c2=O)c1`, for which the “inhibition” value was 8.11%.
Still for that read-out and setting: with `O=S(=O)(c1ccc(OCc2nc3ccccc3s2)c(Cl)c1)N1CCOCC1` the figure was 4.09%.
Still for that read-out and setting: with `COc1ccc(C(=O)N2CC3(C)CC2CC(C)(C)C3)cc1` (stereo unspecified) the figure was 2.03%; with `Cc1ccc(OCCN2CCCCCC2)c(C)c1`, 2.73%; with `Cc1cc(SCC(=O)N/N=C/c2ccc(O)c(O)c2O)c(C)cc1Br`, 0.33%.
`Cc1c(/C=N\NC(=O)c2csc3ccccc23)cnn1C`: the outcome was inactive.
On to `COc1cccc(/C=N/NC(=O)c2cnccn2)c1O`, for which the “inhibition” value is 10.7%.
With `CCn1c(C)nc2cc(C(=O)NNC(=O)CCC3CCCCC3)ccc21`, the molecule was called inactive.
Same read-out and setting: with `CC1CCCCC1NC(=S)Nc1cccc(S(=O)(=O)N(C)C)c1` (stereo unspecified) the entry was “inactive”; with `CN(C)S(=O)(=O)c1ccc(NC(=O)c2cc3ccccc3o2)cc1`, “inactive”.
On to `CCN(CC)S(=O)(=O)c1cccc(NN=c2c(=O)c3ccccc3c2=O)c1`, for which the “inhibition” value is 11.6%.
As to `Cc1cccc(N/C=C/C(=C(C#N)C#N)N(C)C)c1`, the “inhibition” value was 16.2%.
Consider `CNC(=O)CN(C)S(=O)(=O)c1ccc(F)cc1`, for which the result was inactive.
Same read-out and setting: with `C=CCSc1nnc(NC(=O)CSc2nnc(C)s2)s1` the entry was “inactive”.
For `COc1ccc(C(=O)n2nc(-c3ccccc3)nc2SC)cc1`, the “inhibition” value was 5.41%.
As to `CCOc1ccc(NC(=O)C2CCCN(S(=O)(=O)c3c(C)n[nH]c3C)C2)cc1` (stereo unspecified), the “inhibition” value was 0.82%.
Same read-out and setting: with `CCCNC(=O)Cn1c2ccccc2c2nc(=O)cc(C)n21` the figure was 4.73%; with `CCOC(=O)c1c(C)[nH]c(C(=O)CSc2nnc(C3CC3)n2N)c1C`, 3.38%.
Regarding `CN(C)S(=O)(=O)N1CCN(c2ccc(Cl)cc2)CC1`, the outcome was inactive.
Take `CCCC(=O)NC(C)C(c1cccs1)N1CCN(C)CC1` (stereo unspecified): the “inhibition” value was 9.69%.
Same read-out and setting: with `Cc1ccc(S(=O)(=O)N(C)c2ccccc2C(=O)N2CCCC2)cc1` the figure was 1%.
The same measure, in the same setting: with `COc1cc(C(=O)NNC(=S)NCc2ccco2)cc(OC)c1OC` the figure was 21.4%; with `O=C(Cc1ncn[nH]1)NCCc1ccccc1`, 2.7%; with `O=C(NCc1ccco1)c1ccc2snnc2c1`, 6.82%.
Turning to `CC(C)(C)c1ccc(S(=O)(=O)NCc2ccc(C(=O)NCc3ccccn3)cc2)cc1`, the molecule was called inactive.
`COc1ccc(C(=O)NCc2cccnc2)cc1OC`: the “inhibition” value is 2.03%.
`O=C(NCCc1ccccc1)c1ccc2c(c1)N(Cc1ccccc1)C(=O)CS2=O` (stereo unspecified): the “inhibition” value was 4.05%.
The same measure, in the same setting: with `COc1ccc(CCNC(=O)Cn2nnc(-c3cccc(OC)c3OC)n2)cc1OC` the figure was 5.46%.
In the case of `O=C(CCS(=O)(=O)c1cccs1)Nc1ccc(C(=O)NCc2ccccc2)cc1`, the molecule was called inactive.
Regarding `CCS(=O)(=O)N1CCC(C(=O)NCc2ccccn2)CC1`, the “inhibition” value was 5.41%.
The same measure, in the same setting: with `CC(c1nnc(SCn2nnc3ccccc3c2=O)n1-c1ccc(Cl)cc1)N(C)C` (stereo unspecified) the figure was 8.11%.
Still for that read-out and setting: with `COc1cccc(-c2nc(CS(=O)(=O)CC(=O)NC3CC3)c(C)o2)c1` the figure was 6.35%; with `CCOc1ccc(N2CC(C(=O)NCC(=O)Nc3ccc(F)c(F)c3F)CC2=O)cc1` (stereo unspecified), 4.12%.
The same measure, in the same setting: with `NS(=O)(=O)c1ccc(NC(=O)c2ccccc2C(=O)N2CCCCC2)cc1` the figure was 8.11%.
For the molecule `CCN(C(=O)CCc1nc(-c2ccccc2F)no1)c1cc(OC)ccc1OC`, the molecule was called inactive.
As to `COc1ccccc1NC(=O)COC(=O)c1cc2c(s1)CCC2`, the “inhibition” value is 23.1%.
As for `CCOC(=O)c1cccc2c(=O)c(C(=O)c3ccc(Cl)cc3)c(C(=O)OC)[nH]c12`, the “inhibition” value was 3.3%.
Turning to `C/C(=N\OC(=O)c1ccc(F)cc1)c1sc(-c2ccccc2)nc1C`, the outcome was inactive.
Consider `CC1CCc2cc(F)ccc2N1C(=O)C1(C)CC1(Cl)Cl` (stereo unspecified), for which the “inhibition” value is 8.11%.
On the same count and under the same terms, with `O=C(NCc1ccccn1)c1ccc(Cn2cc(Br)cn2)o1` the figure was 29.3%; with `C/C(=N\O)C(=O)NCc1ccccn1`, 23.2%.
As to `O=C(NC1=CC(=O)c2ccccc2C1=O)c1ccccc1`, the molecule was classed as inactive.
The same measure, in the same setting: with `Cc1ccc(NC(=O)CNC(=O)COc2ccccc2)nc1` the entry was “inactive”.
With `COc1ccc2cc(C(=O)N3CCOCC3)sc(=O)c2c1OC`, the “inhibition” value is 10.2%.
As to `COc1ccccc1/C=C/C=C1N=C(/C=C/c2ccc(Cl)cc2)OC/1=O`, the result was inactive.
For `COc1ccc(OC)c(/C(O)=C/C(=O)C(=O)Nc2ccccc2OC)c1`, the “inhibition” value was 16.2%.
Regarding `COc1ccc(/C=C/C(=O)NC(=S)Nc2ccccn2)cc1`, the result was inactive.
For `COc1ccc(/C=C(/NC(C)=O)C(=O)O)cc1`, the “inhibition” value was 0.68%.
Same read-out and setting: with `CN1C(=O)CC(N2CCN(C(=O)c3ccccc3)CC2)C1=O` (stereo unspecified) the figure was 6.76%.
The same measure, in the same setting: with `Cc1cc(-n2ccnc2)n2c(nc3ccccc32)c1C#N` the figure was 15%; with `COc1cc(-n2cnnn2)ccc1S(=O)(=O)N1CCOCC1`, 3.01%.
The same measure, in the same setting: with `CCCn1c(=O)c(-c2ccccc2)c(O)c2ccccc21` the figure was 12.8%.
With `O=C1c2ccccc2S(=O)(=O)N1CC(O)COc1ccc(Br)cc1` (stereo unspecified), the molecule was classed as inactive.
Same read-out and setting: with `CCOC(=O)C1C(c2ccc(O)c(OCC)c2)NC(=S)NC1(O)C(F)(F)F` (stereo unspecified) the entry was “inactive”.
